Measurements reported in PubChem BioAssay.
Results filed as inconclusive are left out. Activity calls are given as the source filed them.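 How the source made its calls, unless noted: active means inhibition above 54%, about 3 SD of non-fluorescent compounds; inactive means the rest.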

Experiments:
[1] = rapamycin-like changes in RPL19A-GFP expression – cell-based, S. cerevisiae, multiplex flow cytometry, primary screen (AID 1862; in the data active means percent of DMSO control GFP below about 86%;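 further: lower values mimic rapamycin by blocking the RPL19A rise seen in DMSO cells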); details: S. cerevisiae RPL19A-GFP strain, flow cytometry fluorescence, 3 h; at 10 µM; stronger effect = lower value
[2] = TOR pathway GLN3 branch reporter MEP2-GFP changes – S. cerevisiae, multiplex flow cytometry, primary screen (AID 1867;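 active means GFP response, as percent of the DMSO control, above the screen-wide mean plus 3 SD, about 139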;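 further: median GFP channel fluorescence of barcode-gated MEP2-GFP cells measured by flow cytometry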); details: S. cerevisiae MEP2-GFP strain, 3 h, at 10 µM, stronger effect = higher value, 100% means same as DMSO wells
[3] = TOR pathway RTG branch CIT2 reporter changes – S. cerevisiae, GFP fusion, multiplex flow cytometry, primary screen (AID 1870;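 active means percent response above a set limit, the screen-wide mean plus 3 SD, cut at about 130% in these data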;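 further: barcoded CIT2-GFP strain pooled with four other GFP strains with rapamycin as positive control; median GFP fluorescence per well over plate mean of DMSO wells so 100% = DMSO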); details: S. cerevisiae CIT2-GFP expression, 3 h, at 10 µM, stronger effect = higher value
[4] = TOR pathway LAP4-GFP level changes – S. cerevisiae, multiplex flow cytometry, primary screen (AID 1873;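 active means GFP signal, as percent of the solvent control, above the screen mean plus 3 SD, about 149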); details: S. cerevisiae LAP4-GFP expression, 3 h, at 10 µM, stronger effect = higher value
[5] = yeast AGP1-GFP level changes, GLN3 branch – cell-based, multiplex flow cytometry, S. cerevisiae, primary screen (AID 1887;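 active means GFP signal above the screen-wide mean plus 3 SD, that is over about 124.5% of the solvent control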;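 further: AGP1-GFP fusion strain of S. cerevisiae within a five-strain barcoded multiplex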); details: 3 h, at 10 µM, stronger effect = higher value
[6] = reduced mouse 2C T cell binding to pMHC/ICAM-1 vesicles – MLPCN validation set, flow cytometry, LFA-1/ICAM-1 modulator project, pilot screen (AID 2523;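 active means response below a set limit, under 55% cells CD8-positive and vesicle-bound, and CD8 cells' 90th-percentile brightness under 279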;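 on vesicle binding response: mean PE anti-B7-1 fluorescence of CD8+ cells relative to row control; 100% = QL9-loaded vesicles with DMSO vehicle in the same plate row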); details: 2C mouse CD8+ T cells, at 7 µM, stronger effect = lower value; double positive events: measured here: CD8+/vesicle+ event percentage
[7] = target: Integrin beta-1 (Homo sapiens) + Integrin alpha-4 (Homo sapiens) (UniProt P13612+P05556); experiment: alpha4beta1 integrin LIBS antibody binding reduction – U937 cells, HUTS-21 mAb, flow cytometry, validation set, VLA-4 allosteric modulator project, pilot screen (AID 2674;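 active means inhibition above 50%, about 3 SD of the validation set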;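 further: antibody binding induced by the VLA-4 ligand LDV present at three times its Kd; 0% = LDV ligand with antibody and no compound and 100% = antibody without LDV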); details: HUTS-21 LIBS mAb binding, at 6.7 µM, stronger effect = higher value, binding induced by LDV ligand
Chain of Integrin beta-1 (Homo sapiens) + Integrin alpha-4 (Homo sapiens) (P05556 whole entry, looked up): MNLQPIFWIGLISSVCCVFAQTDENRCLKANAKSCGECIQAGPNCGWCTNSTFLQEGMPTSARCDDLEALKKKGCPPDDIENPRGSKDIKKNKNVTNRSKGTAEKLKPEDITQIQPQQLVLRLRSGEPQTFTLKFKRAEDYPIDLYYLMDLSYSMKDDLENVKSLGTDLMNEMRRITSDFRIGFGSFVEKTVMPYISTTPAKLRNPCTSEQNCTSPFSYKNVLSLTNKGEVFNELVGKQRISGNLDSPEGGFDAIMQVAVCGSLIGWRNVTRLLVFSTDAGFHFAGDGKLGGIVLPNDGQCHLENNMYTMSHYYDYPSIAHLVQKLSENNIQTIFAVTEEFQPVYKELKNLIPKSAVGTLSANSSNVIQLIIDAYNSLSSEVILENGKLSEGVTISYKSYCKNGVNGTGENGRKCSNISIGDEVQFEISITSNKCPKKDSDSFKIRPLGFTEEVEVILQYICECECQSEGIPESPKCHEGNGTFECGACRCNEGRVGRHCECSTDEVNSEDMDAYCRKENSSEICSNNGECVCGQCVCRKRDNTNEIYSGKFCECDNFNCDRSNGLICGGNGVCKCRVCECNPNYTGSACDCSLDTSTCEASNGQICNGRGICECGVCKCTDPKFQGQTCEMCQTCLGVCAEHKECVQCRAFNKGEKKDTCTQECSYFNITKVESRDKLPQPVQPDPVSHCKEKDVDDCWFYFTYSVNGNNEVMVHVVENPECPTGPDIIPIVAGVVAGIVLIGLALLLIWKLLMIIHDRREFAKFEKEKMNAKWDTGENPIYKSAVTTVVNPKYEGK
Chain of Integrin beta-1 (Homo sapiens) + Integrin alpha-4 (Homo sapiens) (P13612 whole entry, looked up): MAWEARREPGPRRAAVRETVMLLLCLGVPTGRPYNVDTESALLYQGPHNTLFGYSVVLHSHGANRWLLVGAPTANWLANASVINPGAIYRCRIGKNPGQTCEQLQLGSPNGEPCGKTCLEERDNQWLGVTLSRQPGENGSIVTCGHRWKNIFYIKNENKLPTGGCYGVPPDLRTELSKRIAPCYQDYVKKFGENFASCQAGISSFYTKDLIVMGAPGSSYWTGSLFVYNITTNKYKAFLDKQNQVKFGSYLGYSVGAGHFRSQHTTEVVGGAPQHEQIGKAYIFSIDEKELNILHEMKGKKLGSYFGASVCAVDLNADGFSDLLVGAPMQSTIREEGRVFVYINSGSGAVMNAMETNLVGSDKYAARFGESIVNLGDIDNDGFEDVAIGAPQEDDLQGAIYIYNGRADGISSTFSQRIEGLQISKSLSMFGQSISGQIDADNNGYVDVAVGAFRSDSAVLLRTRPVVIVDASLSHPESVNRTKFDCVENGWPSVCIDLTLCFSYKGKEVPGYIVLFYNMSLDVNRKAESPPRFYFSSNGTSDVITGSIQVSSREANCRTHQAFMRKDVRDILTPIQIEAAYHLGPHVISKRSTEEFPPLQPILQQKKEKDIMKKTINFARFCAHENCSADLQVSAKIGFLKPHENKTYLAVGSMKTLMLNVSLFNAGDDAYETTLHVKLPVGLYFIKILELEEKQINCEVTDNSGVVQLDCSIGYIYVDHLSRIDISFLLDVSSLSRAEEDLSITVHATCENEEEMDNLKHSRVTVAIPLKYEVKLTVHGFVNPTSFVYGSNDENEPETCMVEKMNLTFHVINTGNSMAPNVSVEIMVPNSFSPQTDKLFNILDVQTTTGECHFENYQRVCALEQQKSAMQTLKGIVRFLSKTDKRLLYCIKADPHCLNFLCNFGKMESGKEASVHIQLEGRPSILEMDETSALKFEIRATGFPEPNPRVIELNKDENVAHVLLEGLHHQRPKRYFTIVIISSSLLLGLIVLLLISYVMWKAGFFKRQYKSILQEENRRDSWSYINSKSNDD

[8] = calorie-restriction mimetic ROS inhibitors, yeast – validation compound set, pilot screen (AID 2706;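 active means superoxide response below 65% of plate, a cut near 3 SD across the whole screen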;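 further: yeast exposed to compound for one week at 30 degrees C before staining; 100% = mean of all compound wells on the same plate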); details: S. cerevisiae aging, superoxide DHE fluorescence; at 10 µM; stronger effect = lower value
[9] = target: Beta-adrenergic receptor kinase 1 (Homo sapiens) (UniProt P25098); experiment: GRK2 binders displacing RNA aptamer, biochemical, validation, human GRK2, bead flow cytometry (AID 488806;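 active means aptamer binding inhibition above 30%, about 3 SD of noise from non-fluorescent compounds; inactive means inhibition at or below 30%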); details: bead-bound GRK2, FAM-aptamer displacement, at 10 µM, stronger effect = higher value
Chain of Beta-adrenergic receptor kinase 1 (Homo sapiens) (P25098 whole entry, looked up): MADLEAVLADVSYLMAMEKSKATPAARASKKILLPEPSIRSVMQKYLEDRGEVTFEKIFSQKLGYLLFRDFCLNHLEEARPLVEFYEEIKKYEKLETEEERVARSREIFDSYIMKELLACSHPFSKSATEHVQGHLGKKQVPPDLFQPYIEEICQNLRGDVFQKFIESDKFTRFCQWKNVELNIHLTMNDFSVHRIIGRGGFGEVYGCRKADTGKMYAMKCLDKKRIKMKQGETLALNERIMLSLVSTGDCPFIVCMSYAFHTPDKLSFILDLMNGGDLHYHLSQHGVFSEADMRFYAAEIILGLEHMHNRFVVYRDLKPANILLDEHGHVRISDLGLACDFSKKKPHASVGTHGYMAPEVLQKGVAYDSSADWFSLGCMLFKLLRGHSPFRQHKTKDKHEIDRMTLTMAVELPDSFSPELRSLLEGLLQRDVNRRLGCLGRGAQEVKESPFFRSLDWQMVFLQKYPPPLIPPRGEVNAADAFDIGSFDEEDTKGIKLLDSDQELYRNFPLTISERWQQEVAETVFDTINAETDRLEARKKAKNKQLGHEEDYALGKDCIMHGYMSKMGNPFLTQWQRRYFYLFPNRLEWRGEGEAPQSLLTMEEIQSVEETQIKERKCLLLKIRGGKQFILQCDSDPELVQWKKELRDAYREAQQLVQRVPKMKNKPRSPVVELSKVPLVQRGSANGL

[10] = target: Beta-2 adrenergic receptor (Homo sapiens) (UniProt P07550); experiment: agonist-induced loss of surface beta2AR – cell-based, FAP fluorogen, flow cytometry, validation set, pilot screen (AID 504459;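 active means percent response above 42, roughly 3 SD of non-fluorescent test compounds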;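 further: agonist-driven loss of surface beta2AR via internalization measured by FAP dye flow cytometry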); details: Am2.2-beta2AR cells, at 10 µM, stronger effect = higher value
Chain of Beta-2 adrenergic receptor (Homo sapiens) (P07550 whole entry, looked up, the tested form may be a part): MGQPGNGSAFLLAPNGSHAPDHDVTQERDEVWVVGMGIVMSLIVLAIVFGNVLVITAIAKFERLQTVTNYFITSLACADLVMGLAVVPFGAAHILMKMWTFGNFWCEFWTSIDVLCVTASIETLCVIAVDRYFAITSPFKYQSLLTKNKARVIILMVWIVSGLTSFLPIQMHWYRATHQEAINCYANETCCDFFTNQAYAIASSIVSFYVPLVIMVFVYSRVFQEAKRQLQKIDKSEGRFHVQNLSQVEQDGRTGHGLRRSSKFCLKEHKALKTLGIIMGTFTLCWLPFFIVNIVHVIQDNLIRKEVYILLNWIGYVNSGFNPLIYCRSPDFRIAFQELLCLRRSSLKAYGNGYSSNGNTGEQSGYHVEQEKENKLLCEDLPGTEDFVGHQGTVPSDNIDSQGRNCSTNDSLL

[11] = target: AP-2 complex subunit beta (Homo sapiens) (UniProt P63010); experiment: beta-arrestin/AP2 interaction blockers – biochemical, validation set, GST-AP2 beads, flow cytometry, pilot screen (AID 504541); details: FITC arrestin peptide, at 10 µM, stronger effect = higher value, AP2 beta2 appendage fragment, R879A mutant;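 further: AP2 carries R879A mutation and is captured from E. coli lysate; bead-bound FITC arrestin peptide fluorescence measuring arrestin peptide binding to AP2; 0% = DMSO wells and 100% = excess unlabeled arrestin peptide control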
Chain of AP-2 complex subunit beta (Homo sapiens) (P63010 whole entry, looked up, the tested form may be a part, one chain of several): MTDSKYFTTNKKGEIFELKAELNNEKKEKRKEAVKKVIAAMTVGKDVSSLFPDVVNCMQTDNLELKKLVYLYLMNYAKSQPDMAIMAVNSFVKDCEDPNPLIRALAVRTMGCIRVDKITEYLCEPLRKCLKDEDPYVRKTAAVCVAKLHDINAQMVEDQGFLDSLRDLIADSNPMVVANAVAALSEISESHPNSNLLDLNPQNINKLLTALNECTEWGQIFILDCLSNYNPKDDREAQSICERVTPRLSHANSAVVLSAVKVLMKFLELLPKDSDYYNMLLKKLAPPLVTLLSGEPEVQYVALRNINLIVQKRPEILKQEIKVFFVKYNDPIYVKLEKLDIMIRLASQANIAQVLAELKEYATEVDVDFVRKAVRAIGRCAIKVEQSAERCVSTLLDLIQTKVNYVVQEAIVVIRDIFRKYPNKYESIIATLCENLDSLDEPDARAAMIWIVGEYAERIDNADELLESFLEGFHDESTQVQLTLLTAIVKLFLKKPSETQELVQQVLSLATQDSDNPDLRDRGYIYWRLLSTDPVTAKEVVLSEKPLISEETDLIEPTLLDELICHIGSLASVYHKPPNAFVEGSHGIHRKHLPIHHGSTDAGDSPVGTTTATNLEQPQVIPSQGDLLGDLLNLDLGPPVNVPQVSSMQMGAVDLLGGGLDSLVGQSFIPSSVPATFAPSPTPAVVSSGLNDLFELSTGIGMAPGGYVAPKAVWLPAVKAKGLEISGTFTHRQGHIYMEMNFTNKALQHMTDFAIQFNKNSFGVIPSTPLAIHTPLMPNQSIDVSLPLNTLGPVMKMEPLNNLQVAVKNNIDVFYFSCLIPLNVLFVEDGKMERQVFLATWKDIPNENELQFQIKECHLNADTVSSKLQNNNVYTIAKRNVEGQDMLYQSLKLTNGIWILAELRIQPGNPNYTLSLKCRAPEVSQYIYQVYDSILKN

[12] = cytosolic pH regulators acting via V-ATPase – S. cerevisiae, pHLuorin, HTS validation (AID 504600; in the data active means response above about 15%;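 further: plate controls were DMSO for no effect and reference compound for full effect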); details: V-ATPase proton transport, at 10 µM, stronger effect = higher value
[13] = test system: anti-desmoglein-3 scFv antibody binding to human DSG3; experiment: blockers of pathogenic pemphigus antibody–desmoglein-3 binding – biochemical, validation compound set, bead-based, flow cytometry, pilot screen (AID 588368;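 active means binding below the plate cutoff, the plate median minus 3 SD, with a reading above zero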;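 further: signal is the median channel fluorescence of bead-bound GFP antibody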); details: Protein G beads, DSG3-Fc, scFv-GFP binding, at 10 µM, stronger effect = lower value
[14] = Nile Red efflux blockade in pump-expressing yeast – validation compound set, multiplex, phenotypic, pilot screen (AID 588506;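 active means efflux inhibition above 0.42, the validation set average plus 4 SD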;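 further: Nile Red retained in cells so higher fluorescence means more efflux inhibition; 0 = negative control wells and 1 = enniatin B 25 µM full block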); details: S. cerevisiae pump-expressing triplex, Nile Red efflux flow cytometry; at 10 µM; stronger effect = higher value; the pumps come from Candida albicans
[15] = target: ATP-binding cassette sub-family B member 6 (Homo sapiens) (UniProt Q9NP58); experiment: blockers of ABCB6-driven porphyrin uptake – K562-ABCB6 cells, flow cytometry, validation set, pilot screen (AID 588550;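 active means inhibition above the screen-wide mean plus 3 SD, about 51%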;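 further: 0% = DMSO wells and 100% = benzethonium chloride 70 µM positive control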); details: K562-ABCB6 porphyrin accumulation, 1 h, at 10 µM, stronger effect = higher value
Chain of ATP-binding cassette sub-family B member 6 (Homo sapiens) (Q9NP58 whole entry, looked up): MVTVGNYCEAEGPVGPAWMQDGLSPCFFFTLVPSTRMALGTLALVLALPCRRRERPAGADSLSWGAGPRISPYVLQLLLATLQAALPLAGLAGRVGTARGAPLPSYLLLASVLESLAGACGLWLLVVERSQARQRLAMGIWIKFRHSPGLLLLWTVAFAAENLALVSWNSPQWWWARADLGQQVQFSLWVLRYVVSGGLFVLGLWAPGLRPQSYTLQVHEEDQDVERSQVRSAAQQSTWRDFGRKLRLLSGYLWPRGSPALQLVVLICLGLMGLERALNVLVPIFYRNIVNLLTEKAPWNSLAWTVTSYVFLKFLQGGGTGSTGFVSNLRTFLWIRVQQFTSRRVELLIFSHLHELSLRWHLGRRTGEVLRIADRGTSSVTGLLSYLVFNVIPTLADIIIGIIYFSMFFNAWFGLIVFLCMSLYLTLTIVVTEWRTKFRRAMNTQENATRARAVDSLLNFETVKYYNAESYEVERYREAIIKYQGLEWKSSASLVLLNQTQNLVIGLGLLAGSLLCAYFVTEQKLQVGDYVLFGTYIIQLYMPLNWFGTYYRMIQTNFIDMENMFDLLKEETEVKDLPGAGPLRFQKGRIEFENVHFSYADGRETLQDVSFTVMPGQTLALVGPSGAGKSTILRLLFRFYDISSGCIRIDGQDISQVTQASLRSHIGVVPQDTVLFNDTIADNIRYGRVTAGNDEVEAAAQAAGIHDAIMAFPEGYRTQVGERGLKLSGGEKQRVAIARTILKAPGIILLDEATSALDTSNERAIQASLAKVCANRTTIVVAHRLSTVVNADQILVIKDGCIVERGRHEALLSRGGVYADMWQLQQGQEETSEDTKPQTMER

[16] = AML differentiation inducers, ER-HoxA9 marrow cells – cell-based, GFP/MAC1 double positive, flow cytometry, validation set, primary screen (AID 588685;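 active means differentiation response of at least 50%, scaled between solvent and reference control, from cells with both markers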;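 further: compound exposure lasts four days before antibody staining and flow analysis; 0% = DMSO wells and 100% = 5 µM fulvestrant positive control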); details: stronger effect = higher value, normalized: vehicle 0, fulvestrant 100

Row | SMILES | percent of DMSO control GFP [1] | GFP response vs DMSO [2] | percent response of DMSO control [3] | GFP response vs DMSO [4] | GFP response, % of DMSO [5] | double positive events [6] | vesicle binding response [6] | inhibition [7] | superoxide response (% of plate) [8] | aptamer binding inhibition [9] | response [10] | inhibition [11] | response [12] | binding (% of control) [13] | efflux inhibition (fraction of control) [14] | inhibition [15] | differentiation response [16]
1 | CCOC(=O)N1c2ccccc2C=CC1OCC (stereo not given) | 103% (inactive) | 97.7% (inactive) | 102% (inactive) | 108% (inactive) | 109% (inactive) | 57% | 109% (inactive) | 2.93% (inactive) | 110% (inactive) | 3% (inactive) | 2.04% (inactive) | -6.59% (inactive) | -0.43% (inactive) | 103% (inactive) | -0.29 (inactive) | -3% (inactive) | -13.3% (inactive)
2 | Nc1nc2c(nc(SCc3ccccc3Br)n2C2OC(CO)C(O)C2O)c(=O)[nH]1 (stereo not given) | 102% (inactive) | 97.4% (inactive) | 101% (inactive) | 108% (inactive) | 101% (inactive) | 62.7% | 50.1% (inactive) | -1.79% (inactive) | 94.9% (inactive) | 0% (inactive) | 17.9% (inactive) | 26.3% (inactive) | -4.55% (inactive) | 90.9% (inactive) | 0.12 (inactive) | 1% (inactive) | -23.2% (inactive)
3 | Clc1ccc(CCNc2ncnc3nc[nH]c23)cc1 | 97.4% (inactive) | 108% (inactive) | 92% (inactive) | 105% (inactive) | 99.7% (inactive) | 60.8% | 127% (inactive) | 0.94% (inactive) | 108% (inactive) | 4% (inactive) | -5.61% (inactive) | 5.59% (inactive) | -0.06% (inactive) | 97.2% (inactive) | 0.08 (inactive) | 10% (inactive) | -0.8% (inactive)
4 | CC1(C)CC(=O)c2cnc(NC(=O)C3CCCC3)nc2C1 | 105% (inactive) | 96.2% (inactive) | 109% (inactive) | 80.8% (inactive) | 96.5% (inactive) | 61% | 442% (inactive) | 4.73% (inactive) | 95.1% (inactive) | 6% (inactive) | -15.9% (inactive) | -7.26% (inactive) | -0.99% (inactive) | 96.1% (inactive) | 0.36 (inactive) | -50% (inactive) | 10% (inactive)
5 | COc1ccc(C(CC(=O)N2CCOCC2)C(C)C)cc1 (stereo not given) | 100% (inactive) | 99.6% (inactive) | 101% (inactive) | 118% (inactive) | 106% (inactive) | 55.7% | 56.1% (inactive) | 2.3% (inactive) | 77.9% (inactive) | 3% (inactive) | -9.06% (inactive) | -2.4% (inactive) | 1.44% (inactive) | 95.3% (inactive) | -0.06 (inactive) | 7% (inactive) | -18.4% (inactive)
6 | COc1ccc(N2CCN(C(=S)NCc3ccccc3)CC2)cc1 | 91.7% (inactive) | 133% (inactive) | 101% (inactive) | 81.4% (inactive) | 88.2% (inactive) | 65.5% | 171% (inactive) | 0.64% (inactive) | 82.1% (inactive) | 2% (inactive) | -3.32% (inactive) | 30.1% (inactive) | -3.6% (inactive) | 108% (inactive) | 0.16 (inactive) | 0% (inactive) | 4.09% (inactive)
7 | CN(C)CC/C=C1\c2ccccc2Sc2ccc(Cl)cc21 | 104% (inactive) | 110% (inactive) | 103% (inactive) | 106% (inactive) | 106% (inactive) | 64.5% | 157% (inactive) | 9.63% (inactive) | 88.7% (inactive) | -5% (inactive) | 19.9% (inactive) | 54.9% (active) | -15.9% (inactive) | 106% (inactive) | 0.08 (inactive) | 9% (inactive) | -17.7% (inactive)
8 | CC(C)=CCC(C)(C)/C=N/NC(N)=O | 101% (inactive) | 102% (inactive) | 98.3% (inactive) | 109% (inactive) | 111% (inactive) | 59.7% | 464% (inactive) | 14.2% (inactive) | 97.9% (inactive) | 4% (inactive) | -21.9% (inactive) | -2.34% (inactive) | 1.02% (inactive) | 100% (inactive) | 0 (inactive) | 4% (inactive) | 5.85% (inactive)
9 | CCN(CC)c1ccc([C@H]2[C@@H]3CCCC[C@]3(O)CCN2CC(=O)NCc2ccco2)cc1 | 97.4% (inactive) | 108% (inactive) | 91% (inactive) | 121% (inactive) | 98.5% (inactive) | 60.3% | 190% (inactive) | -25% (inactive) | 95.1% (inactive) | 4% (inactive) | 47.5% (active) | -7.96% (inactive) | 25.9% (active) | 99.5% (inactive) | 0.33 (inactive) | 8% (inactive) | -7.2% (inactive)
10 | COc1cccc(-n2cc(CNCc3c(C(=O)N(C)C)nc4ccc(Cl)cn34)cn2)c1 | 103% (inactive) | 106% (inactive) | 111% (inactive) | 90.1% (inactive) | 99.9% (inactive) | 61.4% | 171% (inactive) | -4.6% (inactive) | 106% (inactive) | 5% (inactive) | -6.24% (inactive) | -5.56% (inactive) | -0.56% (inactive) | 98% (inactive) | -0.26 (inactive) | 19% (inactive) | 10% (inactive)
